One assay deals with GB4. As to the kind of experiment: qHTS profiling for inhibitors of Plasmodium falciparum proliferation (AID 504749). Further: nearly all actives have a fitted effect of over 60% in size. Further: potency means the concentration at half of the fitted maximal effect. To be noted: P. falciparum in erythrocytes, SYBR Green DNA, 72 h; series mostly up to 28.7 µM. The essentials:
(§1)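 Each compound contacts P. falciparum-infected red blood cells for 72 h at 37 C; lysis buffer (Tris, EDTA, saponin, Triton X, SYBR Green I) is added and fluorescence measured next morning; values normalized to controls.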
Background: qHTS replaces the single test concentration by a dilution series.

In a further assay the test system is P93_24. The description is as above. The following applies: P. falciparum in erythrocytes, SYBR Green DNA, 72 h; series mostly up to 28.7 µM. The essentials:
as §1

For assay [1], the target named is Ubiquitin carboxyl-terminal hydrolase 1 (Homo sapiens) (UniProt O94782). As to the kind of experiment: Inhibitors of USP1/UAF1: Pilot qHTS (AID 504865).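 Further: rhodamine fluorescence freed from ubiquitin-rhodamine substrate followed over time; top concentration of the series differs between compounds; nearly all actives have a fitted effect of over 35% in size.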 The essentials:
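In 50mM HEPES pH 7.8 containing 0.5mM EDTA, 1mM TCEP, 0.1 mg/ml BSA and 0.01% Tween-20, 1nM USP1/UAF1 is exposed to compound for 15 min, then Ub-Rho (150nM final) is added and fluorescence is read over time.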

Another assay concerns 3D7. The experiment in a line: qHTS profiling for inhibitors of Plasmodium falciparum proliferation (AID 504749). Further: nearly all actives have a fitted effect of over 60% in size. Further: potency means the concentration at half of the fitted maximal effect. The following applies: P. falciparum in erythrocytes, SYBR Green DNA, 72 h; series mostly up to 28.7 µM. The essentials: as §1
Another assay concerns AA1029. Described as above. The following applies: P. falciparum in erythrocytes, SYBR Green DNA, 72 h; series mostly up to 28.7 µM. The essentials:
as §1

The next assay deals with ATS95. The description is as above. The following applies: P. falciparum in erythrocytes, SYBR Green DNA, 72 h; series mostly up to 28.7 µM. The essentials: as §1
The subject of a further assay is C2A. The assay is described as above. The following applies: P. falciparum in erythrocytes, SYBR Green DNA, 72 h; series mostly up to 28.7 µM. The essentials:
as §1

A further assay has as its system CP203. The description is as above. The following applies: P. falciparum in erythrocytes, SYBR Green DNA, 72 h; series mostly up to 28.7 µM. The essentials: as §1
The test system of a further assay is CP211. The assay is described as above. To be noted: P. falciparum in erythrocytes, SYBR Green DNA, 72 h; series mostly up to 28.7 µM. The essentials: as §1
A further assay relates to CP217. The assay is described as above. To be noted: P. falciparum in erythrocytes, SYBR Green DNA, 72 h; series mostly up to 28.7 µM. The essentials:
as §1

The next assay deals with CP250. Described as above. The following applies: P. falciparum in erythrocytes, SYBR Green DNA, 72 h; series mostly up to 28.7 µM. The essentials:
as §1

In a further assay the test system is CP256. The assay is described as above. To be noted: P. falciparum in erythrocytes, SYBR Green DNA, 72 h; series mostly up to 28.7 µM. The essentials:
as §1

For another assay, the system named is CP260. Described as above. To be noted: P. falciparum in erythrocytes, SYBR Green DNA, 72 h; series mostly up to 28.7 µM. The essentials:
as §1

Another assay concerns CP286. The assay is described as above. To be noted: P. falciparum in erythrocytes, SYBR Green DNA, 72 h; series mostly up to 28.7 µM. The essentials:
as §1

The subject of the next assay is CP335. The assay is described as above. To be noted: P. falciparum in erythrocytes, SYBR Green DNA, 72 h; series mostly up to 28.7 µM. The essentials: as §1
A further assay relates to Dd2. Described as above. To be noted: P. falciparum in erythrocytes, SYBR Green DNA, 72 h; series mostly up to 28.7 µM. The essentials:
as §1

A further assay relates to JCK. The assay is described as above. The following applies: P. falciparum in erythrocytes, SYBR Green DNA, 72 h; series mostly up to 28.7 µM. The essentials:
as §1

The test system of a further assay is PC26. The assay is described as above. The following applies: P. falciparum in erythrocytes, SYBR Green DNA, 72 h; series mostly up to 28.7 µM. The essentials: as §1
The next assay concerns TAB165. The description is as above. To be noted: P. falciparum in erythrocytes, SYBR Green DNA, 72 h; series mostly up to 28.7 µM. The essentials: as §1
Assay [2] is described as follows: qHTS Assay for Identification of Small Molecule Antagonists for Thrombopoietin (TPO) Signaling Pathway (AID 918). Further: potency means the concentration at half of the fitted maximal effect; nearly all actives have a fitted effect of over 60% in size. To be noted: TPO-dependent cell signaling reporter, antagonist mode. The essentials:
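Inhibition read as reduced luciferase luminescence after 24 h at 37 C in IL-3-deprived Ba/F3 cells carrying human TPO receptor and GPIIb-promoter reporter, stimulated with 26 pM TPO (final, its EC50) alongside compound.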

Inconclusive results are not listed. Active and inactive are the calls of the source. The call rests on the fitted dose curve; in most records, active means well fitted curve in the direction sought with a large enough effect; inconclusive means small, poorly fitted or top-dose-only effect, or another doubt; inactive means no such curve, though single readings can be large; an effect the other way counts as inactive or inconclusive.

Chain of Ubiquitin carboxyl-terminal hydrolase 1 (Homo sapiens) (O94782 whole entry, looked up): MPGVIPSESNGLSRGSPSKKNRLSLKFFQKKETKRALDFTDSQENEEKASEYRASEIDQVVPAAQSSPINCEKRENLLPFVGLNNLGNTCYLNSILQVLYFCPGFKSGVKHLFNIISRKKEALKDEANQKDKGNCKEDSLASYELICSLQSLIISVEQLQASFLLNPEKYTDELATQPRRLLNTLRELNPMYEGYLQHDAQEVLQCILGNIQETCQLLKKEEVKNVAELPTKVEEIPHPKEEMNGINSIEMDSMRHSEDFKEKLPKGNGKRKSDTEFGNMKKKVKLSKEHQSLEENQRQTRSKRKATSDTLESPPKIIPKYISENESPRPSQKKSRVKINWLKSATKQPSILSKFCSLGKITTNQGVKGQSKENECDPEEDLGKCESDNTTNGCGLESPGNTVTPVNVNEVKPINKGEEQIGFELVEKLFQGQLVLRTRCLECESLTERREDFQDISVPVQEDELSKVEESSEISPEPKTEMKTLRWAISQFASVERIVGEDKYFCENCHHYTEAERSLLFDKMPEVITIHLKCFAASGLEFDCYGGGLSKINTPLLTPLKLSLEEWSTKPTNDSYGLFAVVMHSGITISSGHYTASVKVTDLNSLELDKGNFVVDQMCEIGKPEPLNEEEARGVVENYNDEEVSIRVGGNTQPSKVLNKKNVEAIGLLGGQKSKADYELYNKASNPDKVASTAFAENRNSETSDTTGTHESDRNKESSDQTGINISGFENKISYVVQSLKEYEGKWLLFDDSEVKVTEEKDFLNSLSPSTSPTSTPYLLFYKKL

As to `CCc1ccc2c(c1)N(C[C@H](C)CN(C)C)c1ccccc1S2`, the Potency with GB4 is 7.57 µM (active); in the assay on P93_24, 7.94 µM (active).

`OC[C@H](S)CS`: the Potency entry (in assay [1]; in the assay on C2A; with CP203; with CP211; in the assay with CP217; in the assay with CP250) was “inactive” throughout. Further, the Potency result in the assay with CP256, with PC26 and in the assay on TAB165 was “inactive” throughout. For the same molecule, the Potency in the assay with 3D7 was 3.16 µM (active); with AA1029, 10 µM (active); in the assay with ATS95 it was 12.6 µM (active); in the assay with CP260 it was 0.891 µM (active); in the assay with CP286, 3.16 µM (active); with CP335, 3.38 µM (active). The Potency with Dd2 is 2.24 µM (active); in the assay with JCK it was 10 µM (active).

Regarding `Cc1nnc(SCC2=C(C(=O)O)N3C(=O)[C@@H](NC(=O)Cn4cnnn4)[C@@H]3SC2)s1`, the Potency entry in [1] was “inactive”.

With `O=C1O/C(=C\Br)CC[C@@H]1c1cccc2ccccc12`, the Potency in assay [2] was 10 µM (active).

On to `C[N+]1(C)[C@@H]2CC(OC(=O)[C@@H](CO)c3ccccc3)C[C@@H]1[C@H]1O[C@H]12` (some centres not stated), for which the Potency result (in assay [1]; with 3D7; in the assay on AA1029; in the assay with C2A; in the assay on CP203; in the assay on CP211) was “inactive” throughout. In addition, the Potency result with CP217, in the assay on CP250, in the assay with CP256, in the assay with CP260, in the assay with CP286 and in the assay on CP335 was “inactive” throughout. The Potency entry in the assay with Dd2, in the assay with GB4, in the assay on JCK, with P93_24, in the assay with PC26 and in the assay on TAB165 was “inactive” throughout.

As to `CC(=O)N1CCN(c2ccc(OC[C@@H]3CO[C@@](Cn4ccnc4)(c4ccc(Cl)cc4Cl)O3)cc2)CC1`, the Potency entry in the assay with 3D7, in the assay on AA1029, with ATS95, with C2A, in the assay on CP211 and in the assay with CP217 was “inactive” in each case. Moreover, the Potency entry in the assay with CP250, in the assay with CP256, with CP260, in the assay with Dd2 and in the assay on JCK was “inactive” throughout.

On to `N[C@H](COP(=O)(O)O)C(=O)O`, for which the Potency entry (in [1]; in the assay on 3D7; in the assay with AA1029; in the assay with ATS95; in the assay on C2A; in the assay with CP203) was “inactive” in each case. Also, the Potency entry in the assay on CP211, in the assay with CP217, in the assay with CP250, in the assay on CP256, with CP260 and in the assay on CP286 was “inactive” in each case. For the same molecule, the Potency entry in the assay with CP335, with Dd2, in the assay with GB4, in the assay with JCK, with P93_24 and with PC26 was “inactive” in each case. Also, the Potency result in the assay with TAB165 was “inactive”.

As for `CSC(N)=NCCC[C@@H](N)C(=O)O`, the Potency in [2] was 3.16 µM (active).

As for `Oc1ccc([C@@H]2CNCc3sccc32)cc1O`, the Potency in [2] is 12.6 µM (active).

With `CN(C)C(=O)/N=N\C(=O)N(C)C`, the Potency in assay [2] is 10 µM (active).

The record behind these values is PubChem BioAssay (NCATS).
